Values joined by “and” are separate entries in the source; they are usually repeats but may differ in a detail not shown here. Equal values may be shown once. This is part of a sample that, as a whole, favours compounds with a hit. Of some 83,000 tested, about 20% had one in any assay.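 Single-concentration screen, 48 h exposure, 96-well plates. Endpoint: percent growth. Below 10 = active.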 Active and inactive are the calls of the source.
Tested on: HS 578T breast
Experiment: NCI-60 one-dose screen, 48 h (100 = growth as untreated, 0 = no growth, -100 = all killed)
Settings: 10 µM unless noted

Structure (SMILES) | growth
CCc1cc(C)cc(O)c1 | 110% (inactive)
NN1CCOC(c2ccccc2)C1 (centres undefined) | 99.5% (inactive)
ClCCOCCOc1ccc(C2CCCCC2)cc1 | 101% (inactive)
O=c1n(CC2CO2)c(=O)n(CC2CO2)c(=O)n1CC1CO1 (centres undefined) | 104% (inactive)
Cc1ccc(S(=O)(=O)c2ccccc2)cc1 | 35.2% (inactive)
O=C(/C=C/c1ccccc1)c1ccccc1 | 98.4% (inactive)
Cc1cc(-c2ccc(N=Nc3ccc4c(S(=O)(=O)O)cc(S(=O)(=O)O)c(N)c4c3O)c(C)c2)ccc1N=Nc1ccc2c(S(=O)(=O)O)cc(S(=O)(=O)O)c(N)c2c1O | 119% (inactive)
c1ccc(CNCCNCc2ccccc2)cc1 | 114% (inactive)
Cc1cc2ccccc2cn1 | 113% (inactive) and 144% (inactive)
CCCCCCCCCCCCCCCc1ccc(N)c(OC2OC(CO)C(O)C(O)C2O)c1 (centres undefined) | 103% (inactive)
O=C(O)CCCl | 96.4% (inactive)
C#CCOC(=O)Nc1ccccc1 | 105% (inactive)
CC(C)C(C)(C)c1ccc(O)cc1 | 114% (inactive)
Cc1cc(-c2cc(C)c(O)c(C)c2)cc(C)c1O | 85.1% (inactive)
CC1(C)COC(=S)N1 | 106% (inactive)
CCOC(=O)c1c(C)cc(=O)oc1C | 118% (inactive)
CC[C@H](CC[C@@H](C)[C@H]1CC[C@H]2[C@@H]3CC=C4C[C@@H](O)CC[C@]4(C)[C@H]3CC[C@]12C)C(C)C | 96.5% (inactive) and 103% (inactive)
CN1CNC(=O)NC1 | 109% (inactive) and 96.5% (inactive)

Structure (SMILES) | growth
CC1CCC2(OC1)OC1CC3C4CC=C5CC(O)CCC5(C)C4CCC3(C)C1C2C (centres undefined) | 86.8% (inactive)
COc1cc(C(O)C2C(=O)OCC2C2(c3ccc4c(c3)OCO4)SCCCS2)cc(OC)c1OC (centres undefined) | 101% (inactive)
Nc1nc(N)c2[nH]cnc2n1 | 114% (inactive)
Cn1cnc([N+](=O)[O-])c1Sc1ncn[nH]1 | 119% (inactive)
O=c1[nH]cnc2c1ncn2C1OC(CO)C(O)C1O (centres undefined) | 109% (inactive) and 110% (inactive) and 91.9% (inactive)
CC(=O)OCC1OC(OC(C)=O)C(OC(C)=O)C(OC(C)=O)C1OC(C)=O (centres undefined) | 132% (inactive) and 101% (inactive)
O=C1c2c(O)ccc(O)c2C(=O)c2c(NCCNCCO)ccc(NCCNCCO)c21 | -22.8% (active)
c1ccc(-c2nc3ccccc3s2)cc1 | 93% (inactive)
Nc1cc(N)c(N)cc1N | 67.7% (inactive)
O=[N+]([O-])c1cccc(SSc2cccc([N+](=O)[O-])c2)c1 | 121% (inactive)
Oc1ccc(Cc2ccccc2Cl)c(O)c1 | 94.4% (inactive)
OCCN1CCCCCCC1 | 90.8% (inactive)
CC1CCC(C(C)C)C(NNC(N)=O)C1 (centres undefined) | 91.6% (inactive)
Fc1ccc([I+]c2ccc(F)cc2)cc1 | 86.2% (inactive)
CC1=C/C(O)CC(=O)Cc2nc(co2)C(=O)N2CCC=C2C(=O)OC(C(C)C)C(C)/C=C\C(=O)NC/C=C\1 (centres undefined) | 63.4% (inactive)
COc1ccc2cc1Oc1ccc(cc1)C[C@H]1c3cc(c(OC)cc3CCN1C)Oc1c(OC)c(OC)cc3c1[C@H](C2)N(C)CC3 | 46% (inactive)
O=C1OC(c2ccccc2)=N/C1=C\c1ccccc1 | 97.4% (inactive)
COc1ccc(Nc2ccc3ccccc3c2)cc1 | 96.5% (inactive)

Tested on: NCI/ADR-RES ovarian
Experiment: as above
Settings: 10 µM unless noted

Structure (SMILES) | growth
CCc1cc(C)cc(O)c1 | 111% (inactive)
NN1CCOC(c2ccccc2)C1 (centres undefined) | 105% (inactive)
ClCCOCCOc1ccc(C2CCCCC2)cc1 | 115% (inactive)
O=c1n(CC2CO2)c(=O)n(CC2CO2)c(=O)n1CC1CO1 (centres undefined) | 72.2% (inactive)
Cc1ccc(S(=O)(=O)c2ccccc2)cc1 | 21.1% (inactive)
O=C(/C=C/c1ccccc1)c1ccccc1 | 118% (inactive)
Cc1cc(-c2ccc(N=Nc3ccc4c(S(=O)(=O)O)cc(S(=O)(=O)O)c(N)c4c3O)c(C)c2)ccc1N=Nc1ccc2c(S(=O)(=O)O)cc(S(=O)(=O)O)c(N)c2c1O | 103% (inactive)
c1ccc(CNCCNCc2ccccc2)cc1 | 112% (inactive)
Cc1cc2ccccc2cn1 | 103% (inactive) and 118% (inactive)
OC1COC(OCc2ccccc2)C(O)C1O (centres undefined) | 103% (inactive)
CCCCCCCCCCCCCCCc1ccc(N)c(OC2OC(CO)C(O)C(O)C2O)c1 (centres undefined) | 73% (inactive)
O=C(O)CCCl | 108% (inactive)
C#CCOC(=O)Nc1ccccc1 | 104% (inactive)
CC(C)C(C)(C)c1ccc(O)cc1 | 113% (inactive)
Cc1cc(-c2cc(C)c(O)c(C)c2)cc(C)c1O | 76% (inactive)
CC1(C)COC(=S)N1 | 106% (inactive)
CCOC(=O)c1c(C)cc(=O)oc1C | 104% (inactive)
CC[C@H](CC[C@@H](C)[C@H]1CC[C@H]2[C@@H]3CC=C4C[C@@H](O)CC[C@]4(C)[C@H]3CC[C@]12C)C(C)C | -46.1% (active) and 101% (inactive)
CN1CNC(=O)NC1 | 109% (inactive) and 103% (inactive)

Structure (SMILES) | growth
CC1CCC2(OC1)OC1CC3C4CC=C5CC(O)CCC5(C)C4CCC3(C)C1C2C (centres undefined) | 114% (inactive)
COc1cc(C(O)C2C(=O)OCC2C2(c3ccc4c(c3)OCO4)SCCCS2)cc(OC)c1OC (centres undefined) | 89.4% (inactive)
Nc1nc(N)c2[nH]cnc2n1 | 87.3% (inactive)
Cn1cnc([N+](=O)[O-])c1Sc1ncn[nH]1 | 119% (inactive)
O=c1[nH]cnc2c1ncn2C1OC(CO)C(O)C1O (centres undefined) | 99.5% (inactive) and 105% (inactive) and 102% (inactive)
CC(=O)OCC1OC(OC(C)=O)C(OC(C)=O)C(OC(C)=O)C1OC(C)=O (centres undefined) | 100% (inactive) and 107% (inactive)
O=C1c2c(O)ccc(O)c2C(=O)c2c(NCCNCCO)ccc(NCCNCCO)c21 | 39.1% (inactive) and -9.1% (active)
c1ccc(-c2nc3ccccc3s2)cc1 | 96.1% (inactive)
CCCCCCCCCCCCCCCCC(C(=O)O)C(O)(CC(=O)O)C(=O)O (centres undefined) | 111% (inactive) and 89.7% (inactive)
Nc1cc(N)c(N)cc1N | 59.6% (inactive)
O=[N+]([O-])c1cccc(SSc2cccc([N+](=O)[O-])c2)c1 | 116% (inactive)
Oc1ccc(Cc2ccccc2Cl)c(O)c1 | 91.5% (inactive)
OCCN1CCCCCCC1 | 102% (inactive)
CC1CCC(C(C)C)C(NNC(N)=O)C1 (centres undefined) | 105% (inactive)
Fc1ccc([I+]c2ccc(F)cc2)cc1 | 98.8% (inactive)
CC1=C/C(O)CC(=O)Cc2nc(co2)C(=O)N2CCC=C2C(=O)OC(C(C)C)C(C)/C=C\C(=O)NC/C=C\1 (centres undefined) | 109% (inactive)
COc1ccc2cc1Oc1ccc(cc1)C[C@H]1c3cc(c(OC)cc3CCN1C)Oc1c(OC)c(OC)cc3c1[C@H](C2)N(C)CC3 | 56.8% (inactive)
O=C1OC(c2ccccc2)=N/C1=C\c1ccccc1 | 99.7% (inactive)
COc1ccc(Nc2ccc3ccccc3c2)cc1 | 65.7% (inactive)

From PubChem BioAssay (NCI)
